Mdm2-MdmX inh = disrupts the human Mdm2-MdmX interaction | inhibition, % at 8 µM | O15151+Q00987 | 330,000 compounds, 3% hits | SaOS-2 split-luciferase Mdm2/MdmX complementation, luminescence;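 active = inhibition of at least 50% at 8 µM in the primary screen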
MPTP block = permeability transition pore inhibition | inhibition, % at 10 µM | isolated mouse mitochondria, Ca2+ swelling absorbance, 30 min | 360,000 compounds, 1.4% hits;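 active = inhibition of 50% or more, scaled per plate between neutral and stimulator controls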;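 note: 0% = DMSO wells given calcium and 100% = 1 mM EGTA wells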
Calb FLC = C. albicans growth modulation with fluconazole; C. albicans CaCi-2 (fluconazole-resistant clinical isolate) + fluconazole, Alamar Blue growth, 48 h; growth inhibition, % (test concentration not listed); 300,000 compounds, 0.57% hits; AID 1979;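 active = growth inhibition above about 58% in most replicates, limit read from the data, passing the limit was not always enough; inconclusive = exactly half the replicates above a set limit; inactive = most replicates below a set limit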;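 note: all wells also contain fluconazole at 8 µg/ml as a sub-toxic cotreatment; 0% = median of DMSO wells and 100% = median of geldanamycin control wells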
CSC inhib = cancer stem cell inhibition. cancer stem cell-like cells viability, luminescence. inhibition, % at 7.5 µM. 300,000 compounds, 1.1% hits. AID 2717; in the data active = inhibition above about 75%; inconclusive = no clear call, values can overlap the other calls; tested in HMLE shEcad cells
Beta cell apopt = blocks beta cell apoptosis; INS-1E cytokine-induced death, ATP luminescence, 48 h; percent of positive-control rescue, neutral wells zero; protection from apoptosis, % (concentration not given with the values); 300,000 compounds, 0.8% hits; AID 435005;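 active = Every replicate reaches about 75%, or at least half do and their mean reaches it too, limit read from the data; inconclusive = At least half of replicates reach the limit but their mean does not; inactive = Under half of replicates reach the limit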;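 note: 0% = cytokine-treated negative control wells and 100% = positive control rescue; higher means more ATP so stronger rescue from cytokine killing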
Mdm2-MdmX conf = confirmation of human Mdm2/MdmX interaction inhibitors | AID 489028 | inhibition, % at 8 µM | 10,000 compounds, 55% hits | shares compounds with Mdm2-MdmX inh | Mdm2-MdmX binding, luminescent assay; in the data active = inhibition above about 40%
Full FLuc ctr = inhibits full-length luciferase, flagging false Mdm2/MdmX hits | SaOS-2 full-length luciferase counterscreen, luminescence | inhibition, % at 8 µM | shares compounds with Mdm2-MdmX inh | 6,200 compounds, 77% hits | AID 504607;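 active = mean inhibition at 8 µM reaching about 37%, which flags the compound as non-specific, limit read from the data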;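 note: p53-null SaOS-2 cells with luciferase driven by a doxycycline-inducible promoter; compound on cells about two nights before reading with doxycycline added after day one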
Active calls of the source: *; u = inconclusive; x = no result given. Sampled rows, rich in hits. Any-hit rate of the full collection: about 4.8%.

SMILES	Mdm2-MdmX inh	MPTP block	Calb FLC	CSC inhib	Beta cell apopt	Mdm2-MdmX conf	Full FLuc ctr
COc1ccc(-c2nn3c(-c4ccccc4)nnc3s2)cc1	18.8	9.1	51.9	25.1	6.1	x	x
COC(=O)c1sc(NC(=S)NC(=O)c2ccc(F)cc2)nc1C	2.8	x	39.4	-1.0	2.1	x	x
Cc1c(Cc2ccc3c(c2)OCO3)sc(NC(=O)C(C)(C)C)c1C#N	57.6*	0.9	-1.2	47.6	-2.2	36.0	x
CC(C)C[C@@H]1Cc2[nH][nH]c(=O)c2[C@H](C)O1	x	1.1	x	x	x	x	x
O=[N+]([O-])c1ccc(Nc2nc(N/N=C/c3cccc(F)c3)nc(N3CCCC3)n2)cc1	43.4	4.7	-3.5	-1.6	23.8	x	x
COc1ccc2c(-c3ccccc3)cc(=S)[nH]c2c1	-8.0	0.2	8.4	4.5	6.0	x	x
Cc1cccc(OCCCC(=O)NNC(=O)c2ccccn2)c1	64.2*	-1.9	x	x	6.3	51.6*	40.6*
CC(C)NC(=O)c1cnc(N2CCN(c3ccccn3)CC2)c2ccccc12	-5.1	-1.2	0.2	4.1	0.5	x	x
Cc1cscc1-c1ccc(C(=O)Nc2c(C)cccc2C)o1	x	-0.5	x	x	x	x	x
CCOc1cc(CNCCO)cc(Br)c1OCc1ccc(Cl)cc1Cl	99.8*	-1.6	-3.2	148.2*	30.8	50.3*	25.5
COc1ccccc1S(=O)(=O)N(C)C[C@H]1OCc2cnnn2CCCC(=O)N([C@H](C)CO)C[C@H]1C	x	1.2	x	x	x	x	x
Cc1ccc(C)c(N2CCN(C(=O)Cn3ncc4c([nH]c5ccc(C)cc54)c3=O)CC2)c1	52.1*	-1.5	-0.3	-9.9	0.9	-4.0	x
Cc1c(C#N)c(N)nc2c3c(sc12)NC(=O)CC3c1ccc(Cl)cc1 (stereo not drawn)	92.5*	3.0	27.9	-14.5	0.4	24.4	x
O=C(O)CC/C(=C\c1ccc(Cl)c([N+](=O)[O-])c1)c1nc2ccccc2s1	9.2	1.6	-0.2	7.1	-0.6	x	x
CCCCCCCOC(=O)C1=C(C)Nc2ncnn2C1c1cccs1 (stereo not drawn)	37.3	30.9	14.3	-4.2	23.7	x	x
CCOC(=O)c1sc2nc(CSc3ccccc3Cl)[nH]c(=O)c2c1C	52.3*	0.4	2.9	5.3	2.4	-1.8	x
CS(=O)(=O)c1ccc(C(=O)OCC(=O)NC(=O)C2CCCCC2)cc1[N+](=O)[O-]	50.0*	0.5	-6.4	63.9	-31.1	18.4	x
COc1ccc(C(=O)Nc2sc3c(c2C(=O)O)CC(C)(C)OC3)cc1	3.2	-0.2	-13.6	50.8	-8.9	x	x
Oc1ccc(Br)cc1CNc1cccc2cccnc12	60.3*	2.7	-3.7	52.0	99.6*	64.2*	25.6
O=C(CCS(=O)(=O)c1ccccc1)Nc1nc(-c2ccccn2)cs1	70.4*	-2.7	-3.8	47.0	9.6	35.0	48.4*
O=C(NNC(=O)c1cccnc1SCc1cccc([N+](=O)[O-])c1)c1ccc(F)cc1	13.9	1.5	13.1	-11.2	u	x	x
O=C(Nc1ccccc1SCC1CSc2nc3ccccc3c(=O)n21)c1cccc(Cl)c1 (stereo not drawn)	77.2*	0.1	-3.7	29.9	6.4	55.0*	42.6*
Cc1ccc(C23CC4CC(CC(C(N)=O)(C4)C2)C3)cc1	-8.0	0.3	-5.7	-38.6	-2.3	x	x
CCc1nnc(NC(=O)C2CCN(S(=O)(=O)c3ccc(C)cc3)CC2)s1	53.4*	0.8	-2.0	1.1	-7.4	-2.1	x
Cn1c(N)c(C(=O)COC(=O)c2cc(C(F)(F)F)nc3ccccc23)c(=O)n(Cc2ccccc2)c1=O	50.1*	x	x	0.8	0.3	35.1	x
SMILES	Mdm2-MdmX inh	MPTP block	Calb FLC	CSC inhib	Beta cell apopt	Mdm2-MdmX conf	Full FLuc ctr
Brc1ccc2[nH]c3c(N4CCc5ccccc5C4)ncnc3c2c1	69.2*	x	-4.6	80.0*	61.2	20.1	x
COc1ccc(CCNC(=O)C2CCN(C(=O)c3ccc(C(C)(C)C)cc3)CC2)cc1	4.9	0.8	-3.4	3.1	-1.8	x	x
FC(F)(F)c1cc(Cc2nc3ccccc3n2C(CCc2ccccc2)c2nc3ccccc3[nH]2)cc(C(F)(F)F)c1 (stereo not drawn)	x	14.1	x	x	x	x	x
C=C(C)CN(CC)c1nc(N)c2c(N)nc3c(c2c1C#N)CC(=O)N3C12CC3CC(CC(C3)C1)C2	84.0*	1.7	7.2	19.4	55.9	54.4*	40.5*
O=C1C(=C2SCCCS2)CC/C1=C\c1ccc(F)cc1	82.1*	-1.1	-3.9	35.6	7.5	81.0*	25.5
COC(=O)[C@@]1(Sc2ccc(C)cc2)CC(=O)N(c2ccccc2)[C@@H]1c1ccccc1	x	1.2	x	x	x	x	x
CCN(CC)S(=O)(=O)c1cc(OC)ccc1N=Nc1ccc(O)c2ncccc12	74.1*	13.1	85.7*	93.6*	94.4*	73.4*	35.8
Cc1ccc(-c2nn(-c3ccccc3)c3[nH]c(=O)c(CNCc4ccccc4)cc23)cc1	52.4*	5.0	7.3	52.8	-1.0	11.8	x
CCCC(=NCCc1c(C)[nH]c2ccccc12)C1=C(O)CC(c2ccccc2)CC1=O (stereo not drawn)	51.7*	1.0	0.0	x	25.6	52.9*	55.4*
COC(=O)CNc1nc(C2CC2)nc2c1nnn2Cc1ccccc1Cl	24.7	1.0	10.2	-9.1	0.9	x	x
COc1ccc(OC(=O)N(C)C[C@@H]2OCc3cn(nn3)CCCC(=O)N([C@@H](C)CO)C[C@H]2C)cc1	x	-0.2	x	x	x	x	x
COc1ccc(NC(=O)Cn2c3ccccc3c3nc4n(c(=O)c32)CCS4)cc1	69.7*	0.5	42.6	4.0	13.8	12.2	x
O=S(=O)(NCC(c1ccc2c(c1)OCO2)N1CCN(c2ccccc2)CC1)c1ccccc1 (stereo not drawn)	-6.6	0.1	0.1	3.7	x	x	x
Cc1cccc(C)c1N1C(=O)c2ccccc2NC(=O)C1C(=O)Nc1ccc(N2CCOCC2)cc1 (stereo not drawn)	x	0.2	x	x	x	x	x
CCOc1ccc(NC(=O)Nc2ccc(NC(C)=O)cc2)cc1	-4.1	1.7	-6.0	-9.3	-1.6	x	x
Cc1nc2c(-c3ccccc3)cnn2c(N)c1-c1ccccc1	82.9*	-0.8	2.3	28.2	5.9	77.3*	147.8*
O=C1NC[C@H](CCCCN2CCN(CCc3ccccc3)C(=O)C2=O)N(CCc2ccccc2)C1=O	x	-0.2	x	x	x	x	x
